# Assay results published in PubChem BioAssay (NCATS).
# Results filed as inconclusive are left out. The source made the active and inactive calls. Calls come from the whole dose curve; as a rule, active = well fitted cell-killing curve with a large enough effect; inconclusive = small, poorly fitted or top-dose-only effect, or effect the other way; inactive = flat fitted curve, though single readings scatter.
# System: HeLa
# Experiment: Primary qHTS to identify gynecologic anti-cancer compounds using libraries of approved drugs and bioactive compounds (AID 1345084); note: nearly all actives have a fitted effect of over 55% in size
# Conditions: Gynecologic cancer cell panel viability, ATPlite luminescence, 48 h; series mostly up to 57.5 µM; activity change, negative = cytotoxicity: at the top concentration
# Summary of the method: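 Five-concentration response, 48 h; readout is ATP-driven luciferase luminescence.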
# % is set by controls: 0 for no effect and ±100 for the full control effect.
row,Structure (SMILES),"activity change, negative = cytotoxicity"
1,OCC1OC(Oc2cc(O)cc(/C=C/c3ccc(O)cc3)c2)C(O)C(O)C1O (stereo unspecified),-11.7% [at 38.5 µM] (inactive)
2,CCC(C)/C=C(C)/C=C/c1cc2c(cn1)C(=O)C(C)(OC(C)=O)C(O)=C2Cl (stereo unspecified),7.98% [at 38.5 µM] (inactive)
3,CC1=CC(=O)CC(C)(C)[C@@]1(O)CC[C@@H](C)O[C@@H]1O[C@H](CO)[C@@H](O)[C@H](O)[C@H]1O,2.84% [at 38.5 µM] (inactive)
4,CC1(C)CCC[C@@]2(C)C1[C@H](OC(=O)/C=C/C=C/C(=O)O)C=C1COC(=O)[C@@]12O (stereo partly specified),2.32% [at 38.5 µM] (inactive)
5,O=C1NC2CCc3nc4ccccc4c(=O)n3C2=Nc2ccccc21 (stereo unspecified),3.13% [at 38.5 µM] (inactive)
6,CC(C)[N+]1(C)C2CCC1CC(OC(=O)C(CO)c1ccccc1)C2 (stereo unspecified),-4.95% (inactive)
7,COc1cc2oc(-c3ccc(O)cc3O)cc2c(OC)c1CC=C(C)C,3.46% [at 38.5 µM] (inactive)
8,CC(=O)OC1C(O)CC2(C)C(CCC(C)C23Cc2c(O)cc(CO)c(C=O)c2O3)C1(C)C (stereo unspecified),5.93% [at 25.3 µM] (inactive)
9,Cc1[nH]nc(C(F)(F)F)c1Cc1sc2c(c1C(=O)N1C[C@](C)(O)CO1)c(=O)n(C)c(=O)n2C(C)C,-2.89% (inactive)
10,O=C(CC1C(=O)Nc2ccccc21)OC[C@H]1O[C@@H](OCCc2ccc(O)cc2)[C@H](O)[C@@H](O)[C@@H]1O (stereo partly specified),-0.39% [at 25.3 µM] (inactive)
11,CC1CCC23COC(=O)C2=CC(O)CC3C1(C)CCC1=CC(O)OC1=O (stereo unspecified),-0.834% [at 38.5 µM] (inactive)
